In the supplement of paper PMC10646978 one finds NF-kB reporter, IRF reporter and viability score data, which are given here for 13 molecules.

Holding throughout (details): modulator concentration 10 µM
The test system of experiment [1] is RAW-Dual (murine macrophage reporter line). Description: NF-kB reporter (SEAP) activity fold change vs agonist alone; higher = enhanced NF-kB activity. The gist of the method:
(§1)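 Compound reached 10 μM final in each well by pin transfer, onto RAW-Dual murine macrophage reporter cells seeded at 50 000 per well in 384-well plates. After 1 hour at 37 °C, the cells were stimulated overnight with a PRR agonist. SEAP in the supernatant was read with QUANTI-Blue at 620 nm absorbance for NF-κB, and Lucia luciferase was read with QUANTI-Luc luminescence for IRF. Each signal was turned into fold change against the mean agonist-only control on the same plate, and two replicate plates were averaged with propagated errors.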

The test system is the same in experiment [2]. The experiment in a line: IRF reporter (Lucia luciferase) activity fold change vs agonist alone; higher = enhanced IRF activity. An outline of the steps:
as §1

For experiment [3] the test system is unchanged. The experiment in a line: viability score (confluency relative to resting cells, overnight) (fraction); higher = more viable, active = viable (0.7 or more). An outline of the steps:
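RAW-Dual macrophages in 384-well plates were treated overnight with compound at 10 μM final. IncuCyte imaging recorded confluency, and IncuCyte software built two confluency masks across every imaged well. The viability score expresses confluency relative to resting cells and was judged against a cutoff, which a compound met only if both masks exceeded 70% of resting cells.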

Setting [4] is: agonist: CpG ODN 1826 0.5 ug/mL.

± gives the standard deviation.

Turning to `COc1ccc(C(=O)CSc2nnc(NC(=O)C3CC(=O)N(c4cccc(OC)c4)C3)s2)cc1` (stereo unspecified), the NF-kB reporter was determined as 1.15 ± 0.066 in experiment [1] (setting [4]), 1.11 ± 0.11 in experiment [1] (agonist: LPS 0.1 ug/mL) and 1.23 ± 0.13 in experiment [1] (agonist: MPLA […]). Also, the results for the IRF reporter in experiment [2] (agonist: 3'3'-cGAMP 10 ug/mL), in experiment [2] (agonist: LPS 0.1 ug/mL) and in experiment [2] (agonist: MPLA […]) were 0.528 ± 0.026, 0.758 ± 0.059 and 0.708 ± 0.23, respectively. Moreover, the viability score in experiment [3] was 1.01 (active).

On to `CCOC(=O)C1=C(COCCN)NC(C)=C(C(=O)OC)C1c1ccccc1Cl.O=S(=O)(O)c1ccccc1` (stereo unspecified), for which the NF-kB reporter in experiment [1] (setting [4]) stood at 0.921 ± 0.14; in experiment [1] (agonist: LPS 0.1 ug/mL), 1.33 ± 0.18; in experiment [1] (agonist: MPLA […]), 3.73 ± 0.3. Moreover, the results for the IRF reporter in experiment [2] (agonist: 3'3'-cGAMP 10 ug/mL), in experiment [2] (agonist: LPS 0.1 ug/mL) and in experiment [2] (agonist: MPLA […]) were 0.449 ± 0.058, 1.55 ± 0.2 and 5.89 ± 1.2, respectively. Also, in experiment [3], the viability score is 0.0981 (inactive).

For `Cc1ccc(C)c(C(=O)c2ccccc2NC(=O)c2ccccn2)c1`, the NF-kB reporter in experiment [1] (setting [4]) is 0.733 ± 0.041; in experiment [1] (agonist: LPS 0.1 ug/mL) it was 0.85 ± 0.071; in experiment [1] (agonist: MPLA […]), 0.839 ± 0.054. Also, the IRF reporter was 1.01 ± 0.068 in experiment [2] (agonist: 3'3'-cGAMP 10 ug/mL), 1.18 ± 0.15 in experiment [2] (agonist: LPS 0.1 ug/mL) and 1.11 ± 0.13 in experiment [2] (agonist: MPLA […]). Further, in experiment [3], the viability score is 1.01 (active).

On to `Cn1nc(CNS(=O)(=O)c2cccc(C(F)(F)F)c2)c2c1CCCC2`, for which the NF-kB reporter in experiment [1] (setting [4]) was 0.981 ± 0.052; in experiment [1] (agonist: LPS 0.1 ug/mL), 0.98 ± 0.092; in experiment [1] (agonist: MPLA […]) it was 1.21 ± 0.13. In addition, the IRF reporter in experiment [2] (agonist: 3'3'-cGAMP 10 ug/mL) is 0.987 ± 0.085; in experiment [2] (agonist: LPS 0.1 ug/mL), 1.06 ± 0.15; in experiment [2] (agonist: MPLA […]), 1.05 ± 0.27. Moreover, the viability score in experiment [3] is 0.926 (active).

Consider `CCOC(=O)C1=C(C)NC(C)=C(C(=O)OC)C1c1cccc([N+](=O)[O-])c1` (stereo unspecified), for which the NF-kB reporter stood at 0.706 ± 0.055 in experiment [1] (setting [4]), 0.763 ± 0.088 in experiment [1] (agonist: LPS 0.1 ug/mL) and 0.859 ± 0.076 in experiment [1] (agonist: MPLA […]). Further, the IRF reporter in experiment [2] (agonist: 3'3'-cGAMP 10 ug/mL) worked out at 1.02 ± 0.049; in experiment [2] (agonist: LPS 0.1 ug/mL) it was 1.44 ± 0.098; in experiment [2] (agonist: MPLA […]), 1.37 ± 0.11. The viability score in experiment [3] is 0.985 (active).

In the case of `O=C(NC(=S)Nc1ccccc1C(F)(F)F)c1cccc(I)c1`, the NF-kB reporter in experiment [1] (setting [4]) is 0.927 ± 0.088; in experiment [1] (agonist: LPS 0.1 ug/mL) it was 0.989 ± 0.076; in experiment [1] (agonist: MPLA […]) it was 0.9 ± 0.066. Besides, the IRF reporter in experiment [2] (agonist: 3'3'-cGAMP 10 ug/mL) is 0.989 ± 0.025; in experiment [2] (agonist: LPS 0.1 ug/mL) it was 1.24 ± 0.13; in experiment [2] (agonist: MPLA […]), 1.09 ± 0.14. Also, the viability score in experiment [3] was 1.01 (active).

As for `CCOc1ccc2c(c1)C(c1ccccc1C(F)(F)F)CC(=O)N2` (stereo unspecified), the results for the NF-kB reporter in experiment [1] (setting [4]), in experiment [1] (agonist: LPS 0.1 ug/mL) and in experiment [1] (agonist: MPLA […]) were 1.02 ± 0.17, 1.05 ± 0.091 and 1.03 ± 0.1, respectively. Moreover, the IRF reporter in experiment [2] (agonist: 3'3'-cGAMP 10 ug/mL) was 1.09 ± 0.046; in experiment [2] (agonist: LPS 0.1 ug/mL), 1.43 ± 0.33; in experiment [2] (agonist: MPLA […]), 1.57 ± 0.23. Besides, in experiment [3], the viability score is 0.995 (active).

As for `Cc1cc(N2CCCCC2)nc2ccccc12`, the figures for the NF-kB reporter in experiment [1] (setting [4]), in experiment [1] (agonist: LPS 0.1 ug/mL) and in experiment [1] (agonist: MPLA […]) were 0.493 ± 0.041, 0.701 ± 0.056 and 0.73 ± 0.093, respectively. For the same molecule, the IRF reporter in experiment [2] (agonist: 3'3'-cGAMP 10 ug/mL) was found to be 0.982 ± 0.032; in experiment [2] (agonist: LPS 0.1 ug/mL) it was 1.03 ± 0.098; in experiment [2] (agonist: MPLA […]) it was 1.21 ± 0.17. Moreover, the viability score in experiment [3] is 0.293 (inactive).

With `COc1ccc(C=CC(=O)O)cc1OC`, the NF-kB reporter in experiment [1] (setting [4]) came to 1.03 ± 0.077; in experiment [1] (agonist: LPS 0.1 ug/mL), 1.1 ± 0.059; in experiment [1] (agonist: MPLA […]), 1 ± 0.022. Moreover, the IRF reporter in experiment [2] (agonist: 3'3'-cGAMP 10 ug/mL) was 1.03 ± 0.06; in experiment [2] (agonist: LPS 0.1 ug/mL), 0.954 ± 0.078; in experiment [2] (agonist: MPLA […]) it was 0.973 ± 0.095. In addition, in experiment [3], the viability score was 0.996 (active).

As for `CC12CCC(=O)C=C1C=CC1C2CCC2(C)C1CCC21CCC(=O)O1` (stereo unspecified), the NF-kB reporter in experiment [1] (setting [4]) came to 0.781 ± 0.19; in experiment [1] (agonist: LPS 0.1 ug/mL), 0.958 ± 0.084; in experiment [1] (agonist: MPLA […]), 0.93 ± 0.059. In addition, the IRF reporter in experiment [2] (agonist: 3'3'-cGAMP 10 ug/mL) was 0.963 ± 0.034; in experiment [2] (agonist: LPS 0.1 ug/mL), 1.1 ± 0.21; in experiment [2] (agonist: MPLA […]) it was 1.06 ± 0.12. Further, the viability score in experiment [3] is 1.01 (active).

With `Cc1cc(C)n(CCCN2C(=O)c3cccc4cccc(c34)C2=O)n1`, the NF-kB reporter in experiment [1] (setting [4]) was found to be 0.926 ± 0.084; in experiment [1] (agonist: LPS 0.1 ug/mL), 1.04 ± 0.083; in experiment [1] (agonist: MPLA […]), 0.955 ± 0.11. The figures for the IRF reporter in experiment [2] (agonist: 3'3'-cGAMP 10 ug/mL), in experiment [2] (agonist: LPS 0.1 ug/mL) and in experiment [2] (agonist: MPLA […]) were 0.993 ± 0.054, 1.09 ± 0.075 and 1.14 ± 0.088, respectively. Further, the viability score in experiment [3] is 1.01 (active).

On to `Br.CCCCn1c(=N)n(CC(=O)OC)c2ccccc21`, for which the NF-kB reporter is 1.13 ± 0.1 in experiment [1] (setting [4]), 0.957 ± 0.081 in experiment [1] (agonist: LPS 0.1 ug/mL) and 1.05 ± 0.059 in experiment [1] (agonist: MPLA […]). Besides, the IRF reporter in experiment [2] (agonist: 3'3'-cGAMP 10 ug/mL) was 0.955 ± 0.055; in experiment [2] (agonist: LPS 0.1 ug/mL), 1 ± 0.055; in experiment [2] (agonist: MPLA […]), 1.15 ± 0.15. In addition, the viability score in experiment [3] is 0.999 (active).

As to `Oc1ccc(N=Cc2ccccc2)cc1`, the NF-kB reporter in experiment [1] (setting [4]) is 1.38 ± 0.18; in experiment [1] (agonist: LPS 0.1 ug/mL), 1.2 ± 0.079; in experiment [1] (agonist: MPLA […]) it was 2.67 ± 0.18. For the same molecule, the IRF reporter was 0.605 ± 0.037 in experiment [2] (agonist: 3'3'-cGAMP 10 ug/mL), 0.924 ± 0.082 in experiment [2] (agonist: LPS 0.1 ug/mL) and 1.58 ± 0.35 in experiment [2] (agonist: MPLA […]). Further, in experiment [3], the viability score was 0.988 (active).
